# Test system: PRMT1 (protein arginine N-methyltransferase 1)
# Experiment: small molecules binding arginine methyltransferase PRMT1 – biochemical, small-molecule microarray, 635 nm fluorescence, primary screen (AID 1088);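 further: binding of Prmt1 protein to compounds spotted on small-molecule microarray slides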
# Settings: higher = more signal
row,Structure (SMILES),composite z-score
1,COc1ccc(COC(=O)NN=C2C[C@@H](O)[C@@H](O)[C@@H]3[C@@H]4C(=O)N(C[C@@H]5CCCO5)C(=O)[C@@H]4CC[C@H]23)cc1,-0.478
2,CCOC(=O)[C@H](Cc1ccccc1)NC(=O)CCC1CC(OC(=O)NCCc2ccc(F)cc2)CC2(CCCC(COC(=O)NCCC(C)C)O2)O1 (stereo partly specified),1.56
3,COC(=O)CC=C[C@@H](C)[C@@H](C=NOC[C@@H](O)[C@H]1O[C@@H]2OC(C)(C)O[C@@H]2[C@H]1O)OC,0.297
4,C[C@]12CCC3c4ccc(OCC5CO5)cc4CCC3C1CC[C@@H]2O (stereo partly specified),0.205
5,CCOC(=O)CCN1C(=O)[C@H]2[C@H]3[C@H](O)[C@H](O)CC(=NO[C@@H]4O[C@H](CO)[C@@H](O)[C@H](O)[C@H]4O)[C@@H]3CC[C@H]2C1=O,1.52
6,CC(CCN1CCCCc2nc(C)c(C)cc21)=NO[C@H](C)c1cn([C@@H]2COC[C@H]2O)nn1,1.19
7,COc1ccc(COC(=O)NN=C2C[C@@H](O)[C@@H](O)[C@@H]3[C@@H]4C(=O)N(c5cccc(Oc6ccccc6)c5)C(=O)[C@@H]4CC[C@H]23)cc1,-0.412
8,CC=CC1=C(CO)[C@H](O)[C@H]2O[C@H]2[C@@H]1O,0.028
9,CC1(C)O[C@H]2OC([C@H](O)CON3C(=O)c4ccccc4C3=O)[C@H](O)[C@H]2O1 (stereo partly specified),0.318
10,CCOC(=O)NN=C1C[C@@H](O)[C@@H](O)[C@@H]2[C@@H]3C(=O)N(CC)C(=O)[C@@H]3CC[C@H]12,-0.0481
11,CC(=O)OC[C@H]1O[C@@H](ON=C(C)CCC(=O)OC[C@H]2O[C@H](C#Cc3ccccc3)C=C[C@@H]2Oc2ccc(C)cc2)[C@H](OC(C)=O)[C@@H](OC(C)=O)[C@@H]1OC(C)=O,1.54
